According to PubChem BioAssay:
Calls of active or inactive are those of the source.

Legend:
[1] = optical density shifts of acrAB sulA E. coli – strain DRC41, OD650, 48 h, E. coli filamentation inducer project, primary screen (AID 1152); settings: higher = more signal, called active from +8 up or from −8 down;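 also: E. coli MC1000 strain DRC41 lacking acrAB efflux pump and sulA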
[2] = probe aLefty1 binding on compound microarray – biochemical, small-molecule microarray, 635/667 nm fluorescence, primary screen (AID 1153); settings: higher = more signal;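 also: score merges spot fluorescence with signal-to-noise ratio from the scanned slide images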
[3] = plasmodial surface anion channel blockers, osmotic lysis – cell-based, P. falciparum Indochina, OD700, 1 h, primary screen (AID 1154); settings: P. falciparum Indochina infected RBC osmotic lysis, higher = more signal, called active from +8 up or from −8 down
[4] = plasmodial surface anion channel blockers, osmotic lysis – cell-based, P. falciparum Indochina, OD700, 2 h, primary screen (AID 1155);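 also: lysis reports solute entry through the parasite surface anion channel PSAC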; settings: P. falciparum Indochina infected erythrocytes, higher = more signal, called active from +8 up or from −8 down
[5] = changes in parasitized red cell lysis, either direction – P. falciparum Indochina, OD700, 3 h, PSAC antagonist project, primary screen (AID 1156); settings: P. falciparum-infected erythrocytes, osmotic lysis, higher = more signal, called active from +8 up or from −8 down
[6] = plasmodial surface anion channel blockers, osmotic lysis – cell-based, P. falciparum Indochina, OD700, 18 h, primary screen (AID 1157); settings: P. falciparum Indochina infected erythrocytes, osmotic lysis OD700, 18 h; higher = more signal, called active from +8 up or from −8 down
[7] = S6 kinase pathway phospho-S6 level changes – cell-based, A549, cytoblot, luminescence, serum-stimulated, primary screen (AID 1158); settings: 5 h, higher = more signal;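 also: serum-stimulated A549 lung adenocarcinoma cells; signal is phosphorylated S6 detected by cytoblot immunostaining with HRP secondary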
[8] = target: NADPH oxidase 2 (Homo sapiens) (UniProt P04839); experiment: compounds shifting NOX2 Amplex Red fluorescence – cell-based, HEK293-NOX2, PMA-stimulated, NOX inhibitor project, primary screen (AID 1159); settings: 45 min, higher = more signal, called active from +8 up or from −8 down; also: test concentration not given here
Sequence of NADPH oxidase 2 (Homo sapiens) (P04839 whole entry, looked up): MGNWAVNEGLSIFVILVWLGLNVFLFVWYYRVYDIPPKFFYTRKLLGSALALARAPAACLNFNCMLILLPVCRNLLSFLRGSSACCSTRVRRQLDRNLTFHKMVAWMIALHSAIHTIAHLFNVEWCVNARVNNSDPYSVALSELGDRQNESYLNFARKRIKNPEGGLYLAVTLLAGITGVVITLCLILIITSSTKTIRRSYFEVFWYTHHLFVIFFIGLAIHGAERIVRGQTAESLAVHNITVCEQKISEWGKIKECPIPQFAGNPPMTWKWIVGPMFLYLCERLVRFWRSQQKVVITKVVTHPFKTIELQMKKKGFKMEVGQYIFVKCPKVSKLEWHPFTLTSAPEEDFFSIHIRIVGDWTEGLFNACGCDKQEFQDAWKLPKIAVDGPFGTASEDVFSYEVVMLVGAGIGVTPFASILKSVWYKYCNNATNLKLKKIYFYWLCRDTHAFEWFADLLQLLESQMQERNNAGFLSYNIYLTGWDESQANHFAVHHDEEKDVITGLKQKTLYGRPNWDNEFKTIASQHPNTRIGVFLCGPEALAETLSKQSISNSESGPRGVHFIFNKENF

[9] = target: NADPH oxidase 4 (Homo sapiens) (UniProt Q9NPH5); experiment: compounds shifting NOX4 Amplex Red fluorescence – cell-based, HEK293-NOX4, tetracycline-induced, NOX inhibitor project, primary screen (AID 1160); settings: HEK293-NOX4, Amplex Red H2O2 fluorescence, 45 min; higher = more signal, called active from +8 up or from −8 down
Sequence of NADPH oxidase 4 (Homo sapiens) (Q9NPH5 whole entry, looked up): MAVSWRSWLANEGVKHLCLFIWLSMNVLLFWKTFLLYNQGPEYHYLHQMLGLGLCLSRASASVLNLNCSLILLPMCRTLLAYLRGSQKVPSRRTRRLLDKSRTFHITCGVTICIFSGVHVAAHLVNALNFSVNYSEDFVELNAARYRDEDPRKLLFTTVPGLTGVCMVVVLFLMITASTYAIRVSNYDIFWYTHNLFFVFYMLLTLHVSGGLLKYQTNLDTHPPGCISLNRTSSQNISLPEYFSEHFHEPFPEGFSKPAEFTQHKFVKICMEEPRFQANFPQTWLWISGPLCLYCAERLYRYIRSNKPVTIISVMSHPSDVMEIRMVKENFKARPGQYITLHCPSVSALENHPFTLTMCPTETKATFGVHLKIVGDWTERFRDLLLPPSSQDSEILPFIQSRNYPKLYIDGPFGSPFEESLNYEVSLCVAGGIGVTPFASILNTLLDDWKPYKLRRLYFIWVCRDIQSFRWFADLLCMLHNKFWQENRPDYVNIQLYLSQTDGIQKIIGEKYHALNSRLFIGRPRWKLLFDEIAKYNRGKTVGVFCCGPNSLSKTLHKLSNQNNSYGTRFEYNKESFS

[10] = target: NADPH oxidase 5 (Homo sapiens) (UniProt Q96PH1); experiment: compounds shifting NOX5 Amplex Red fluorescence – cell-based, HEK293-NOX5, NOX inhibitor project, primary screen (AID 1161); settings: HEK293-NOX5, ionomycin, 45 min, higher = more signal
Sequence of NADPH oxidase 5 (Homo sapiens) (Q96PH1 whole entry, looked up): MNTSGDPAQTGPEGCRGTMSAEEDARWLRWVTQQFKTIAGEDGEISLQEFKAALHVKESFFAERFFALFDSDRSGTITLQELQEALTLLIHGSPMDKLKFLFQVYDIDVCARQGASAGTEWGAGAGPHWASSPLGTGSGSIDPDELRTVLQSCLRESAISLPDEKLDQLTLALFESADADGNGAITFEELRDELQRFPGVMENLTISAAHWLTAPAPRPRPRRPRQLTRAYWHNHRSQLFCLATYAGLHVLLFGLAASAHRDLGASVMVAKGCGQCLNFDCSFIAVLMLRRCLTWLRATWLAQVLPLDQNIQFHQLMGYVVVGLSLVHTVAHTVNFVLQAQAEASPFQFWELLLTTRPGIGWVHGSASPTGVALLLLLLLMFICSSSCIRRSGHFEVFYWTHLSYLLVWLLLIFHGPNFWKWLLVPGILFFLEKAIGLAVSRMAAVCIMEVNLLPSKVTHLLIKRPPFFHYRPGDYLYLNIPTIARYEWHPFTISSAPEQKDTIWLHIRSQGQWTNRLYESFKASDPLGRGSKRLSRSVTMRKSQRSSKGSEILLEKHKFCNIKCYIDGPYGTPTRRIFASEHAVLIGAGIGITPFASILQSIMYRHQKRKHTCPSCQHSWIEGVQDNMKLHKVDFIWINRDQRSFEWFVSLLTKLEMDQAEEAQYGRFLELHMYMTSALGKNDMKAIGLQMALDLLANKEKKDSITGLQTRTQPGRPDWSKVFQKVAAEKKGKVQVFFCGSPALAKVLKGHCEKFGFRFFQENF

Structure (SMILES) | z-score [1] | composite z-score [2] | z-score [3] | z-score [4] | z-score [5] | z-score [6] | z-score [7] | z-score [8] | z-score [9] | z-score [10]
CCOC(=O)C1=C[C@@H](C(C)C)N(S(=O)(=O)c2ccc(C)cc2)[C@H]1c1ccc(C(C)C)cc1 | -0.39 (inactive) | 0.262 | 0.431 (inactive) | 0.749 (inactive) | 0.4 (inactive) | 0.367 (inactive) | -0.234 | -0.5 (inactive) | -0.195 (inactive) | -0.151
COc1ccc(CCN2C(=O)[C@@]3(Cc4ccccc42)c2ccccc2C(=O)N(Cc2ccccc2Cl)[C@H]3c2ccc(CO)cc2)cc1 | 0.641 (inactive) | 0.0844 | 2.59 (inactive) | 0.346 (inactive) | 0.679 (inactive) | 0.425 (inactive) | 0.306 | 1.3 (inactive) | -1.49 (inactive) | 1.28
COC(=O)[C@@]1(Cc2ccccc2)[C@H]2c3cc(C(=O)N(C)C)n(Cc4cc(C)n(C)n4)c3C[C@H]2CN1C(=O)c1ccccc1 | -1.85 (inactive) | 0.33 | 1.11 (inactive) | 0.234 (inactive) | 0.452 (inactive) | 0.396 (inactive) | 0.251 | 0.904 (inactive) | -0.925 (inactive) | -2.11
O=C1O[C@@H](c2ccccc2)[C@@H](c2ccccc2)N2[C@@H](c3ccccc3OCCO)[C@]3(C(=O)Nc4ccc(C#CC5(O)CCCCCC5)cc43)[C@@H](C(=O)Nc3nc4ccccc4s3)[C@H]12 | -0.478 (inactive) | -0.12 | 3.1 (inactive) | 3.75 (inactive) | 1.96 (inactive) | 1.56 (inactive) | 0.361 | 1.42 (inactive) | 0.501 (inactive) | 1.28
O=C1N(CCS(=O)(=O)c2ccccc2)c2ccccc2C[C@@]12COC(c1ccc(OCCCO)cc1)=N2 | -2.43 (inactive) | 0.0804 | 23.6 (active) | 8.71 (active) | 2.58 (inactive) | 0.764 (inactive) | -0.616 | 0.759 (inactive) | 1.04 (inactive) | -0.312
CCC(CC)C(O)C1C=CC2C(=O)N(c3ccccc3)C(=O)C2N1Nc1ccc(C#N)cc1 (stereo not given) | -0.35 (inactive) | 0.675 | 15.4 (active) | 2.91 (inactive) | 3.47 (inactive) | 1.51 (inactive) | -1.11 | -1.49 (inactive) | -3.45 (inactive) | -3.2
O=C(NCc1ccccc1)[C@]1(CCS(=O)(=O)c2ccccc2)N=C(c2ccc(OCCCO)cc2)O[C@@H]1c1ccccc1 | 0.673 (inactive) | -0.345 | 24 (active) | 6.86 (inactive) | 1.85 (inactive) | 1.45 (inactive) | -0.402 | 0.0459 (inactive) | 0.902 (inactive) | 0.242
Cc1ccc(S[C@]2(C(=O)NCc3ccccc3)CC(=O)N(Cc3ccccc3Cl)[C@@H]2c2ccc(CO)cc2I)cc1 | 0.196 (inactive) | 0.0903 | 3.44 (inactive) | 0.68 (inactive) | 1.9 (inactive) | 0.255 (inactive) | 0.379 | 2.76 (inactive) | -0.824 (inactive) | 0.774
C=C(COC)C(=O)CC[C@H](OC(C)=O)c1cccc(OCCO)c1 | 0.527 (inactive) | -0.393 | 4.14 (inactive) | -1.22 (inactive) | 1.88 (inactive) | -1.48 (inactive) | 2.19 | -1.66 (inactive) | -0.724 (inactive) | -1.46
CC(C)CNC(=O)[C@@]1(c2ccc([N+](=O)[O-])cc2)CC(=O)N(CC23CC4CC(CC(C4)C2)C3)[C@@H]1c1ccc(CO)cc1I | -0.998 (inactive) | -0.0114 | 17.2 (active) | 3.11 (inactive) | 2.73 (inactive) | 1.41 (inactive) | -0.472 | 2 (inactive) | -1.12 (inactive) | 1.75
CC1CC/C=C\[C@H]2OC34C=CCN(Cc5ccccc5)C(=O)[C@H]3N(CCCCCO)C(=O)[C@@H]4C2C(=O)O1 (stereo not given in full) | -0.94 (inactive) | -0.326 | -0.365 (inactive) | -0.0369 (inactive) | -0.692 (inactive) | -0.0374 (inactive) | -0.689 | 0.852 (inactive) | -0.14 (inactive) | 1.34
COCCOC(=O)N1C(=O)[C@@]2(c3cc(C#CCC(C(=O)OC)C(=O)OC)ccc31)[C@H](C(=O)N1CCCCCCC1)[C@H]1C(=O)O[C@H](c3ccccc3)[C@H](c3ccccc3)N1[C@@H]2c1ccc(OCCO)cc1 | 0.917 (inactive) | 2.5 | 17.1 (active) | 4.27 (inactive) | 0.791 (inactive) | 1.14 (inactive) | -0.0447 | 0.327 (inactive) | 0.43 (inactive) | 0.547
